Consider 40 compounds from PubChem BioAssay (EPA / NIEHS).

The source made the active and inactive calls. How the source made its calls: active means hit-call score of the fitted dose curve at least 0.9, where 1 is the maximum; inactive means score below 0.9.

The nature of this test: ATG_M_61_CIS: Attagene CIS-FACTORIAL HepG2 Assay for M61 Transcription Factor (Internal Marker) (AID 2282937). The conditions noted are these: HepG2 Attagene CIS-FACTORIAL M61 internal marker reporter; actives raise or lower the signal. The protocol: ATG_CIS is a cell-based, multiplexed-readout assay that uses HepG2, a human liver cell line, with measurements taken at 24 hours after chemical dosing in a 24-well plate.ATG_M_61_CIS is one of 52 assay component(s) measured or calculated from the ATG_CIS assay. It is designed to make measurements of mRNA induction, a form of inducible reporter, as detected with fluorescence intensity signals by Reverse transcription polymerase chain reaction (RT-PCR) and Capillary electrophoresis technology.Data from the assay component ATG_M_61_CIS was analyzed into 1 assay endpoint. This assay endpoint, ATG_M_61_CIS, was analyzed with bidirectional fitting relative to DMSO as the negative control and baseline of activity. Using a type of inducible reporter, measures of mRNA for gain or loss-of-signal activity can be used to understand the background control at the transcription factor-level as they relate to the gene . Furthermore, this assay endpoint can be referred to as a secondary readout, because this assay has produced multiple assay endpoints where this one serves a background control function. To generalize the intended target to other relatable targets, this assay endpoint is annotated to the background measurement intended target family, where the subfamily is internal marker.
Human liver HepG2 cells are transiently transfected with multiple reporter transcription units (MRTUs) in 6-well plates using FuGene 6 reagent (Roche; 3 ml FuGene/1 mg DNA). The MRTU constructs are regulated by a cis-regulating element (promoter). […] A major difference between the CIS and TRANS system is that in CIS activities of endogenous TFs are measured, whereas the TRANS assay evaluates changes in activities of exogenous, chimeric NR-Gal4 proteins. […] At the end of 24 hour incubation, total RNA was isolated using TriZol reagent (Invitrogen). The isolated RNA is then reverse-transcribed using oligo(dT) primer and Mo-MLV reverse transcriptase (Invitrogen) with DNAse I (Ambion) treatment for 30 min. The one-tenth of the produced cDNA was amplified by PCR using Taq DNA polymerase (Invitrogen) and two reporter sequence-specific primers. The PCR products were fluorescently labeled by primer extension with 6-arboxyfluorescein (6-FAM) 5'-labeled reporter sequence-specific primer (2 min at 95 C, 20 s at 68 C and 10 min at 72 C) and these products were digested with 5U of HpaI (New England Biolabs) for 2h at 37 C. The fragments were purified using Qiaquick PCR columns (Qiagen), analyzed on an ABI 3130xL genetic analyzer (Applied Biosystems) with peak positions identified by using a set of X-rhodamine (ROX)-labeled MapMarker1000 molecular weight standards (BioVentures). The raw capillary electrophoresis data was processed using Attagraph software (Attagene).
As to `O=C(O)CCC(F)(F)C(F)(F)C(F)(F)C(F)(F)C(F)(F)C(F)(F)C(F)(F)F`, the compound was called inactive.

Consider `c1ccc(C[P+](c2ccccc2)(c2ccccc2)c2ccccc2)cc1`, for which the compound was called inactive.

Consider `NCC(F)(F)C(F)(F)C(F)(F)C(F)(F)C(F)(F)C(F)(F)F`, for which the compound was classed as inactive.

For `C=C(C)C(=O)OCC(F)(F)C(F)(F)C(F)(F)C(F)F`, the call was inactive.

Turning to `Cc1cnccn1`, the outcome was inactive.

`O=C1C=CC(=O)N1c1ccccc1`: the compound was classed as inactive.

As for `Brc1ccccn1`, the outcome was inactive.

With `COc1ccccc1C=O`, the call was inactive.

Regarding `CNS(=O)(=O)C(F)(F)C(F)(F)C(F)(F)C(F)(F)C(F)(F)C(F)(F)C(F)(F)C(F)(F)F`, the outcome was inactive.

On to `C[C@]12CC[C@H]3C(=CCc4cc(O)ccc43)[C@@H]1CCC2=O`, for which the call was inactive.

As to `Cc1cc(=O)[nH]c(C(C)C)n1`, the call was inactive.

`CCc1cc(Cc2cc(CC)c(N)c(CC)c2)cc(CC)c1N`: the call was inactive.

Consider `O=C1c2ccccc2C(=O)c2c(Cl)cccc21`, for which the result was inactive.

Take `CCOC(=O)C1CC(=O)C(=C(O)C2CC2)C(=O)C1` (stereo not given): the call was inactive.

On to `CCN(CC)c1ccc(C=O)c(O)c1`, for which the outcome was inactive.

Turning to `CCOC(C=C(C)CCC=C(C)C)OCC`, the outcome was inactive.

Regarding `NC(=O)C(F)(F)C(F)(F)C(F)(F)C(F)(F)C(N)=O`, the outcome was inactive.

As to `CC(C)(C)C(=O)C1C(=O)c2ccccc2C1=O`, the call was inactive.

With `CCCCCCCCCCCCCCCCC`, the call was inactive.

In the case of `Cc1ccc2c(c1)OCC(=O)CO2`, the compound was called inactive.

Consider `O=c1cccc[nH]1`, for which the call was inactive.

As for `CCOC(OCC)OCC`, the compound was called inactive.

For the compound `CSc1ccc(Cl)cc1`, the compound was classed as inactive.

As for `CCc1ccc(C)nc1`, the result was inactive.

In the case of `O=c1[nH]cccc1O`, the outcome was inactive.

With `CC(C)(C)c1cc(CCC(=O)OCC(COC(=O)CCc2cc(C(C)(C)C)c(O)c(C(C)(C)C)c2)(COC(=O)CCc2cc(C(C)(C)C)c(O)c(C(C)(C)C)c2)COC(=O)CCc2cc(C(C)(C)C)c(O)c(C(C)(C)C)c2)cc(C(C)(C)C)c1O`, the outcome was inactive.

Turning to `Cc1ccc(O)c(-n2nc3ccccc3n2)c1`, the compound was called inactive.

As for `Nc1c(Br)cc([N+](=O)[O-])cc1Br`, the outcome was inactive.

As to `FC(F)(F)C(F)(F)C(F)(F)C(F)(F)C(F)(F)C(F)(F)C(F)(F)CCI`, the compound was classed as inactive.

As to `CCOCN(C(=O)CS(=O)(=O)O)c1c(C)cccc1CC`, the compound was classed as inactive.

For `O=C1OC(=O)c2ccc3c4c(ccc1c24)C(=O)OC3=O`, the result was inactive.

As for `CCCCCCCCCCCCC[N+](C)(C)Cc1ccccc1`, the result was inactive.

With `CC(C)(C)c1cc(CCC(=O)NCCCCCCNC(=O)CCc2cc(C(C)(C)C)c(O)c(C(C)(C)C)c2)cc(C(C)(C)C)c1O`, the compound was classed as inactive.

On to `CC(C)C(=O)OCc1ccccc1`, for which the call was inactive.

With `CCOCOCC`, the call was inactive.

For the compound `CCC(=O)OC(C)c1ccccc1` (stereo not given), the outcome was inactive.

In the case of `CC(C)CCCC(C)CCO` (stereo not given), the call was inactive.

Take `CC1CCCCC1`: the compound was called inactive.

As to `O=C=Nc1cccc2c(N=C=O)cccc12`, the outcome was inactive.

With `N#Cc1ccccc1O`, the result was inactive.
